Assay results taken from article PMC7826789 (International Journal of Molecular Sciences, 2021).

The molecules below were run on CDK2.

Kinases covered, CDK2:
NS(=O)(=O)c1ccc(N/N=C2\C(=O)Nc3ccc(Cl)cc32)cc1 [GW280670X]
O=C(Nc1n[nH]c2nc(-c3ccc(O)cc3)c(Br)cc12)C1CC1 [SB-725317]
NS(=O)(=O)c1ccc(N/N=C2\C(=O)Nc3ccc(C(=O)NCc4ccncc4)cc32)cc1 [GW300657X]
NS(=O)(=O)c1ccc(Nc2ncc(-c3ccccc3)o2)cc1 [GW572399X]
CC(C)COC(=O)c1ccc2c(c1)/C(=C/Nc1ccc(S(N)(=O)=O)cc1)C(=O)N2 [GW416981X]
NS(=O)(=O)c1ccc(N/N=C2\C(=O)Nc3ccc(-c4cnco4)cc32)cc1 [GW276655]
